# Screening results deposited in PubChem by National Center for Advancing Translational Sciences (NCATS).
# Most compounds without a hit are left out; they make up all but 17% or so of the library.
# HepG2 viability: HepG2 cytotoxicity, counter-screen for TGF-b inhibitors; Potency, µM (doses to about 46.1 µM), inactives show at the highest dose activity change, negative = cytotoxicity, hits mostly cytotoxic; HepG2 CAGA-GFP viability, ATP luminescence, 18 h; 410,000 compounds, 0.76% hits
#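 HepG2 CAGA-GFP cells (1000/well, DMEM with 1% FBS) received compound, then TGF-beta at 500 pg/mL final, and were incubated 18 hours at 37 degrees C. Viability was read by CellTiter-Glo luminescence. Media-only wells were set as complete cell-killing and DMSO as no toxicity.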
# TDP1 cell CPT: DT40-hTDP1 cell growth loss with CPT; 420,000 compounds, 12% hits; Potency, µM (top dose mostly 46.2 µM), for inactives: at the top dose activity change, negative = growth inhibition, actives largely listed as inhibitors; chicken DT40 Tdp1-/-;hTDP1 cells + 20 nM CPT, ATP luminescence, 48 h; AID 686979; also: % is scaled to controls: 0 for no effect and ±100 for the full control effect; nearly all actives have a fitted effect of over 55% in size
#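 Chicken DT40 Tdp1-/- cells stably complemented with human TDP1 were seeded at 400 cells/well in medium containing 20 nM camptothecin, exposed to pin-transferred compounds, and grown at 37 °C for at least 48 hr. Viability was read as ATP luminescence.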
# HT1080 IDH1KD tx: HT-1080 IDH1 knockdown cell toxicity (counter line) | 360,000 compounds, 2% hits | HT-1080 IDH1 knockdown viability, ATP luminescence, 48 h | Potency, µM (series often up to 46.1 µM), for inactives: top-dose activity, negative = toxicity, most hits filed as cytotoxic;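 also: 0% = DMSO wells and -100% = cell-free medium wells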
#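 % activity derives from luminescence (CellTiter-Glo), normalised to DMSO and no-cell wells. HT-1080-IDH1KD cells, 750/well, had 48 h compound exposure at 37 °C.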
# TGFb inhibitor: blocks TGF-b signaling; HepG2 CAGA-GFP TGF-b/SMAD3 reporter, GFP fluorescence, 18 h; TGF-beta stimulated, 500 pg/mL final; Potency, µM (highest dose often 46.1 µM), inactives show top-dose activity, negative = inhibition, actives largely listed as inhibitors; 410,000 compounds, 1.2% hits; AID 588855; also: % is scaled to controls: 0 for no effect and ±100 for the full control effect; nearly all actives have a fitted effect of over 65% in size
#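 Inhibition of TGF-beta-driven CAGA-GFP reporter expression in HEPG2 cells is measured by cellular GFP fluorescence after 18 h stimulation with 500 pg/mL recombinant TGF-beta in 1% FBS medium at 37 degrees C.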
# HT1080NT lethal: kills 2HG-producing HT-1080-NT fibrosarcoma cells. HT-1080-NT fibrosarcoma viability, CellTiter-Glo ATP luminescence, 48 h. Potency, µM (top dose mostly 46.1 µM), inactives show at the top dose activity, negative = less viability, most hits filed as cytotoxic. 360,000 compounds, 1.6% hits;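 also: NT is the 2HG producing partner of a matched IDH1 knockdown line; 0% = DMSO-treated cells and -100% = media-only wells without cells; nearly all actives have a fitted effect of over 55% in size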
#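 750 cells/well, RPMI + 5% FBS; 2 h settle, compound pin-transfer, 48 h at 37 degrees C. CellTiter-Glo 10 min RT, luminescence. Normalized to DMSO and media-only wells.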
# DT40 TDP1 no CPT: qHTS for Inhibitors of human tyrosyl-DNA phosphodiesterase 1 (TDP1): qHTS in cells in absence of CPT | DT40 Tdp1-/- hTDP1 cells, no CPT, ATP luminescence, 48 h | Potency, µM (top dose mostly 46.2 µM), inactives show at the top dose activity change, negative = growth inhibition, most hits filed as inhibitors | 420,000 compounds, 15% hits | AID 686978, 2013; also: % is scaled to controls: 0 for no effect and ±100 for the full control effect; nearly all actives have a fitted effect of over 55% in size
#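 Readout: luminescence from CellTiter-Glo after 30 min in the dark at RT. Cells: DT40 Tdp1-/- with stable hTDP1, 400/well. Exposure: compounds alone, ≥48 hr, 37 °C.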
# The depositor's hits bear a star; ? = inconclusive; · = no result shown; [ ] = remark or other dose. Calls follow the shape of the dose curve; as a rule, active = well fitted curve in the direction sought with a large enough effect; inconclusive = small, poorly fitted or top-dose-only effect, or another doubt; inactive = no such curve, though single readings can be large; an effect the other way counts as inactive or inconclusive. Potency is read from the fitted curve at half-maximal effect.
SMILES,HepG2 viability,TDP1 cell CPT,HT1080 IDH1KD tx,TGFb inhibitor,HT1080NT lethal,DT40 TDP1 no CPT
COc1ccc(CNC(=O)CSc2ncc3c(n2)-c2ccc(Cl)cc2N(Cc2ccccc2)S3(=O)=O)cc1,-6%,?,·,-6%,·,?
FC(F)(F)c1ccc(Cl)c(NC(=S)N/N=C/c2ccccc2Cl)c1,-12%,?,-29%,-5%,-9%,?
CC(=O)c1cccc(S(=O)(=O)NCC(C)(C)N2CCOCC2)c1,-7%,-2%,3%,0%,14%,4%
Nc1cc(S(=O)(=O)N2CCOCC2)ccc1N1CCCCC1,-3%,23µM*,-13%,-9%,0%,?
Cc1ccc(-c2noc(CCCC(=O)N3CCOCC3)n2)cc1,-21%,-22%,2%,2%,-1%,-29%
O=C(c1ccco1)N1CCN(c2c([N+](=O)[O-])nn(-c3cccc(Cl)c3)[n+]2[O-])CC1,-21%,16µM*,13%,?,-2%,?
CN(C)S(=O)(=O)c1cccc(C(=O)N2CCN(S(=O)(=O)c3ccc4c(c3)OCCO4)CC2)c1,-3%,?,1%,-9%,-2%,16µM*
CCOC(=O)c1nc(Nc2ccc(C(=O)O)cc2)c2ccccc2n1,16%,-2%,8%,-2%,8%,-23%
O=C(N/N=C/c1cccc(OCc2ccccc2)c1)c1ccc(Br)cc1,9%,?,-3%,7%,-14%,18µM*
Cc1ccc(NC(=O)C2CCN(S(=O)(=O)c3ccc4c(c3)CCCC(=O)N4)CC2)c(Cl)c1,-9%,·,·,3%,·,·
O=c1cc(CCl)nc2sc3ccccc3n12,16µM*,?,?,?,16µM*,?
O=C(OCc1cn([C@@H]2CN(Cc3cccs3)[C@@H](c3ccccc3)C[C@H]2O)nn1)c1ccccc1,-4%,13%,21%,-6%,-1%,-2%
Cc1cccc(C)c1NC(=O)C(c1ccc(C(F)(F)F)cc1)n1c(=O)c(-c2cc3ccccc3[nH]2)nc2ccccc21 (configuration not stated),·,?,21µM*,·,?,?
CCCCNC(=O)c1ccc2nc(CC)c(N(CCC(C)C)CCN(C)C)n2c1,-18%,?,?,6%,?,?
CCOC(=O)c1nnc(-c2ccc(C)cc2)nc1Sc1ccccc1Cl,-12%,?,1%,?,-9%,16µM*
CC1=C(C(=O)OCC2CCCO2)C(c2coc3ccccc3c2=O)C2=C(CCCC2=O)N1 (configuration not stated),3%,7%,-6%,1%,1%,-21%
COCCNC(=O)c1cc(-c2ccc(-c3ccccc3)cc2)nc2ccccc12,-17%,12µM*,?,0%,?,5.2µM*
COc1ccc(CCNC2CCC(c3ccccc3)CC2)cc1 (configuration not stated),-18%,-73%,?,8%,18µM*,?
CC(Oc1ccc(F)cc1)c1nnc(SCC(=O)N(c2ccccc2)C2CCS(=O)(=O)C2)o1 (configuration not stated),-17%,?,-8%,-6%,1%,-84%
Cc1ccccc1NC(=O)c1ccc(F)c(S(=O)(=O)N2CCc3ccccc3C2)c1,-11%,-4%,·,-1%,·,?
CCCSc1nn2c(=O)c3ccccc3nc2s1,-8%,18µM*,-11%,0%,-2%,-22%
Cc1ccc(-c2nnc(Nc3ccc(S(N)(=O)=O)cc3)c3ccccc23)cc1S(=O)(=O)N1CCOCC1,-46%,16µM*,·,-1%,·,?
CCCCc1c(C)nc2c(-c3ccc(OC)cc3)c(C)[nH]n2c1=O,-27%,16µM*,·,-33%,·,10µM*
COc1ccc(OC2(C)CCN(Cc3ccc(-c4ccccc4)o3)C2)cc1 (configuration not stated),-41%,21µM*,-15%,?,6%,?
CC(=O)Nc1ccc(NC(=O)c2cc(-c3ccc(C)c(C)c3O)n[nH]2)cc1,10%,-29%,0%,-1%,-5%,-20%
SMILES,HepG2 viability,TDP1 cell CPT,HT1080 IDH1KD tx,TGFb inhibitor,HT1080NT lethal,DT40 TDP1 no CPT
O=C(Nc1ccc(Cc2nc3ccccc3s2)cc1)c1ccncc1,-9%,?,-24%,?,-27%,12µM*
COc1ccc2oc(=O)c(-c3nc(-c4cc(OC)c(OC)c(OC)c4)no3)cc2c1,-20%,-11%,·,17%,·,-16%
O=C(c1ccc2c(c1)N(Cc1ccccc1F)C(=O)c1ccccc1S2=O)N1CCOCC1 (configuration not stated),2%,-8%,·,-2%,·,-3%
COC(=O)c1cc(NC(=O)CSc2nncn2C)cc(C(=O)OC)c1,-11%,-1%,9%,5%,18%,2%
CCC(C)Sc1cc(-c2nc3ccc(C)cn3c2NCc2ccccc2)ccc1OC (configuration not stated),-40%,4.6µM*,?,13µM*,?,4.1µM*
CN1/C(=C\C(=O)c2cncc(Br)c2)C(C)(C)c2ccccc21,-30%,3.7µM*,-20%,4%,-13%,2.6µM*
COC(=O)c1ccc(Cn2c(SCc3ccccc3)nc3ccncc32)cc1,-2%,?,·,-30%,·,21µM*
COc1ccc2oc(C(=O)Nc3nc(C)cs3)c(C)c2c1,-33%,?,?,-5%,?,?
Cc1ccc2nc(-c3ccc(N4C(=O)CC(N5CCN(CCO)CC5)C4=O)cc3)sc2c1 (configuration not stated),-39%,?,0%,?,-2%,15µM*
CN(Cc1cnn(C)c1)C(=O)C1CCCCC1C(=O)O (configuration not stated),4%,-1%,-2%,0%,-5%,0%
CCOC(=O)c1nnc(-c2ccc(C)cc2)nc1Oc1ccc(Cl)cc1Cl,-5%,?,-18%,?,-28%,16µM*
